pPAFAH inh = inhibitors of human plasma PAF acetylhydrolase (pPAFAH). Q13093. recombinant pPAFAH, FP-rhodamine probe fluorescence polarization. inhibition, % at 3.39 µM. 1.5% of 330,000 active;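 active = inhibition above the mean inhibition across the screen plus 3 SD, cut at about 25% in these data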;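 also: inhibitors block binding of the rhodamine activity-based probe so polarization drops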
PAFAH2 inh = inhibitors of human PAFAH2; AID 492956; recombinant PAFAH2, FP-rhodamine activity probe, fluorescence polarization; Q99487; inhibition, % at 3.39 µM; 0.99% of 340,000 active;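 active = inhibition above the mean over all tested compounds plus 3 SD, cut at about 30% in these data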;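 also: inhibitors block probe labeling of enzyme so polarization drops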
LYPLA1 inh = LYPLA1 (human) inhibition in PME1 counter-screen; 0.16% of 320,000 active; inhibition, % at 5.9 µM; O75608; recombinant LYPLA1, FP-Rh probe fluorescence polarization; AID 2174;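 active = inhibition above the mean of all tested compounds plus 3 SD, set per campaign, cut at about 14% in these data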;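 also: inhibitors block serine hydrolase probe labeling of LYPLA1 so polarization falls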
LYPLA2 counter = counter-screen for PME1 inhibitors: inhibitors of human LYPLA2; O95372; recombinant LYPLA2, FP-Rh probe fluorescence polarization; inhibition, % at 5.9 µM; 0.38% of 320,000 active; AID 2177;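 active = inhibition above the screen-wide mean plus 3 SD, limit set per campaign, cut at about 26% in these data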
PAFAH1B3 inh = PAFAH1B3 (human) inhibition | Q15102 | recombinant PAFAH1B3, FP-rhodamine probe, fluorescence polarization | inhibition, % at 3.39 µM | 0.28% of 340,000 active | AID 492972;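 active = inhibition above the screen-wide average of all tested compounds plus 3 SD, cut at about 25% in these data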
Target sequence (Q15102 whole entry, looked up): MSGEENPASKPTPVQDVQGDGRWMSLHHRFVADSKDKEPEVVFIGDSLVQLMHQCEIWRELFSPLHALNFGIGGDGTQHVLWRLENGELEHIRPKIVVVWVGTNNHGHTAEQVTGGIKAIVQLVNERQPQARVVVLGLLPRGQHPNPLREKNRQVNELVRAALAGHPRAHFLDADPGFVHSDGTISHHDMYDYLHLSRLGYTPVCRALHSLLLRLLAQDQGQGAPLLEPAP
PAFAH1B2 FP inh = blocks human PAF acetylhydrolase 1b catalytic subunit 2; P68402; recombinant PAFAH1B2, FP-rhodamine activity probe, fluorescence polarization; inhibition, % at 3.39 µM; 1.2% of 340,000 active;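 active = inhibition above the mean of all tested compounds plus 3 SD, cut at about 24% in these data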
Target sequence (P68402 whole entry, looked up): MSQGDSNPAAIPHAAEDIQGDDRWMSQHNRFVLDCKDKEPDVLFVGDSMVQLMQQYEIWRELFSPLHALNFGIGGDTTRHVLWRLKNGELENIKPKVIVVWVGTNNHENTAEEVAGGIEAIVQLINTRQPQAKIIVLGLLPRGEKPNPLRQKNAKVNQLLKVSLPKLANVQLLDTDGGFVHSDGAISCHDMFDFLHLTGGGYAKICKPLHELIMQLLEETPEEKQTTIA
A number is an active result; – = inactive; · = not tested or not shown. This is a sample that favours compounds with a hit; in the whole collection about 2.9% have one here.

SMILES	pPAFAH inh	PAFAH2 inh	LYPLA1 inh	LYPLA2 counter	PAFAH1B3 inh	PAFAH1B2 FP inh
CCC(CO)Nc1nc2ccc(Cl)cc2c2ccccc12 (stereo unspecified)	27	–	–	–	–	–
CCN(CC)S(=O)(=O)c1cccc(C(=O)OCC(=O)NCc2ccccc2OC)c1	31.6	–	–	–	–	–
COc1cc(/C=N/N2CCN(Cc3ccccc3)CC2)cc(OC)c1OC(C)=O	–	–	–	–	–	–
NC(=O)Cc1ccc(C(=O)CSc2nnc(-c3ccncc3)n2C2CC2)s1	33.3	–	·	·	–	–
Cc1cc(C)cc(N(CC(=O)Nc2ccc(C(F)(F)F)cc2)S(=O)(=O)c2c(C)[nH]c(=O)[nH]c2=O)c1	28.2	–	–	–	–	–
CN(C(=O)COC(=O)/C=C/c1ccccc1[N+](=O)[O-])c1ccccc1	–	–	–	–	–	–
CC1CCCN(CC(=O)NNC(=O)COc2ccc(Br)cc2)C1 (stereo unspecified)	–	–	·	·	–	–
CC(OC(=O)C1=COCCO1)C(=O)Nc1ncc(Cl)cc1Cl (stereo unspecified)	·	–	·	·	–	46.7
CS(=O)(=O)c1ccc(C(=O)OCC(=O)Nc2cccc(S(=O)(=O)N3CCCC3)c2)cc1	–	–	–	–	–	–
COc1cc(C(c2c(C(=O)O)[nH]c3ccccc23)c2c(C(=O)O)[nH]c3ccccc23)ccc1OCc1ccccc1	–	–	–	–	–	57.3
Oc1cc(Nc2ccccc2)cc2cccnc12	–	–	·	·	–	–
Cc1cc(C)c(C)c(S(=O)(=O)N2CCC(C(=O)OCC(=O)N3c4ccccc4NC(=O)C3(C)C)CC2)c1C	–	–	–	–	–	–
COc1ccc(Cl)cc1NS(=O)(=O)c1ccc(S(=O)(=O)N2CCCC2)cc1	–	–	–	–	–	25.1
CC(=O)N(C)c1ccc(OCC(O)CN(c2ccccc2C)S(=O)(=O)c2ccc(C)cc2)cc1 (stereo unspecified)	–	–	–	–	–	–
Cc1nc(C)c(C(=O)Nc2cccc(C)c2C)s1	–	–	–	–	–	–
O=C(COc1ccc(S(=O)(=O)Nc2ccccc2)cc1)NCc1cccnc1	29	–	–	–	–	–
CN(C)C(=S)Nc1cccc(-c2n[nH]c(=S)o2)c1	–	–	–	–	–	–
O=C(CC(Nc1cccc(Cl)c1Cl)C(=O)OCC(=O)c1cccs1)c1ccccc1 (stereo unspecified)	–	–	–	–	–	–
FC(F)(F)c1ccc2c(c1)NCC1CCCN21 (stereo unspecified)	27	86	–	–	–	–
O=C(O)c1[nH]c2ccc(Br)cc2c1CCN1C(=O)c2cccc([N+](=O)[O-])c2C1=O	–	–	–	–	–	53
Cc1cc(C)c(C#N)c(SCCS(=O)(=O)c2ccc(Cl)cc2)n1	–	–	–	–	–	29
COc1cccc(/C=N/NC(=O)c2cc3c(OC)ccc(OC)c3[nH]2)c1O	–	–	–	–	40	29
C=CC[n+]1c(-c2ccc(Cl)cc2Cl)csc1Nc1ccc(NC(C)=O)cc1	24.8	32.7	–	–	–	–
Cc1cc(O)c(C(=O)/C=C/c2ccccc2Br)c(=O)o1	–	–	–	–	–	–
CN(CC1CCOCC1)C(=O)CC1C(=O)NCCN1Cc1ccccc1F (stereo unspecified)	–	–	–	–	–	–
SMILES	pPAFAH inh	PAFAH2 inh	LYPLA1 inh	LYPLA2 counter	PAFAH1B3 inh	PAFAH1B2 FP inh
CC1(C)CC=CC(COC(=O)c2ccccc2C(=O)O)C1 (stereo unspecified)	·	–	·	·	–	29.4
CC1(C)NC(=O)N(CCCOc2ccc(Br)cc2Cl)C1=O	–	–	–	–	–	–
CC(C)(C)c1ccc(N/N=C(\C#N)S(=O)(=O)C(C)(C)C)cc1	33.5	–	–	–	–	–
COc1ccc(NC(=O)COC(=O)c2cc(OC)c(OC)c(OC)c2)c([N+](=O)[O-])c1	–	–	–	–	–	–
COc1ccc(/C=C2/SC(=O)N(CCC(=O)Nc3ccc(C)cc3)C2=O)cc1OC	–	·	–	–	·	·
COc1cccc(C(=O)OCC(=O)Nc2sc3c(c2C(N)=O)CCC3)c1O	28	–	–	–	–	–
COC(=O)c1c(C)oc2ccc(N(C(C)=O)S(=O)(=O)c3ccccc3)cc12	–	–	–	–	–	–
Cc1ccccc1OCC(=O)NC(C)c1ccccc1 (stereo unspecified)	·	–	·	·	–	–
COc1ccc(-c2nnn(CC(=O)Nc3sc4c(c3C#N)CCCC4)n2)cc1	–	–	–	–	–	–
O=C1C=C(Nc2ccccc2C(=O)O)c2ccccc2C1=O	–	39.3	–	–	58.6	–
CCC(C)(C)n1nnnc1C(c1ccncc1)N1CCC(Cc2ccccc2)CC1 (stereo unspecified)	26.0	–	–	–	–	–
CCOc1ccc(NS(=O)(=O)c2ccc(OC)c(NC(=O)c3ccc4c(c3)OCCO4)c2)cc1	26.7	–	–	–	–	–
Cc1ccc2cc(C3C(C#N)=C(N)Oc4c3ccc3cccnc43)c(=O)[nH]c2c1 (stereo unspecified)	26.6	–	–	–	–	–
O=C(Nc1ccc(O)cc1C(=O)O)c1ccc2c(c1)C(=O)N(Cc1ccco1)C2=O	–	–	–	–	–	–
O=C(O)CN1C(=O)C2C3CC(C2C1=O)C1C(c2ccc(Cl)cc2)c2sc(=O)[nH]c2SC31 (stereo unspecified)	–	–	–	–	–	47.0
Cc1ccc2c(=O)[nH]c(Cc3ccccc3C(=O)O)nc2c1	–	–	–	–	–	–
Cc1cc2c(ncn2C)c(NS(=O)(=O)c2cc(Cl)ccc2Cl)c1C	–	–	–	–	–	–
CC(CNC(=O)CN1C(=O)NC2(CCOc3ccccc32)C1=O)c1ccccc1 (stereo unspecified)	–	–	–	–	–	28.2
O=C(COC(=O)/C=C/c1cccc(Cl)c1)Nc1c(F)cccc1F	–	–	·	·	–	–
CCN(C(=O)c1ccc(NC(=O)Cc2ccccc2)cc1)c1ccccc1	·	–	·	·	–	25.7
Cc1ccc(-c2[nH]ncc2/C=N/n2c(COc3ccccc3)nc3ccccc3c2=O)cc1	–	–	–	–	–	–
COc1ccc(NC(=O)COC(=O)C2CC(=O)N(Cc3ccc(C)cc3)C2)cc1 (stereo unspecified)	–	–	–	–	–	–
O=C1c2ccccc2C(=O)C12OC2c1cccc2ccccc12 (stereo unspecified)	–	–	–	–	64.9	–
O=[N+]([O-])c1cccc(-c2cc(C(F)(F)F)n3nc(-c4ccccc4)cc3n2)c1	–	–	–	–	–	–
CCOc1ccc2c(c1)sc(N)[n+]2Cc1cc(C)cc2cccnc12	–	–	–	35	–	–
Cc1cccc(N=Nc2ccc(O)c3ncccc23)c1	50.9	–	–	–	–	–
CC(C)C(NC(=O)CC12CC3CC(CC(C3)C1)C2)C(=O)O (stereo unspecified)	–	–	–	–	–	24.9
